Data reported in the supplement of paper PMC10646978.
± gives the standard deviation.

Columns and labels:
Conditions in all cases: modulator concentration 10 µM
[1] = tested on: RAW-Dual (murine macrophage reporter line); assay: NF-kB reporter (SEAP) activity fold change vs agonist alone; higher = enhanced NF-kB activity
Procedure, shortened: (§1)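 RAW-Dual murine macrophage reporter cells were seeded at 50 000 per well in 384-well plates and pre-incubated 1 hour at 37 °C with compound pin-transferred to 10 μM final. After 1 hour, a PRR agonist was added and cells incubated overnight. Supernatant NF-κB (SEAP, QUANTI-Blue, 620 nm absorbance) and IRF (Lucia luciferase, QUANTI-Luc, luminescence) signals were divided by the mean agonist-only control on the same plate to give fold change. Two replicate plates were averaged, with errors by propagation.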

[2] = tested on: RAW-Dual (murine macrophage reporter line); assay: IRF reporter (Lucia luciferase) activity fold change vs agonist alone; higher = enhanced IRF activity
Procedure, shortened: as §1

[3] = tested on: RAW-Dual (murine macrophage reporter line); assay: viability score (confluency relative to resting cells, overnight) (fraction); higher = more viable, active = viable (0.7 or more)
Procedure, shortened: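 Overnight exposure to 10 μM final compound was carried out on RAW-Dual macrophages in 384-well plates. IncuCyte software generated two confluency masks over all wells imaged with IncuCyte. The viability score gives confluency in relation to resting cells. A compound met the cutoff if each mask exceeded 70% of resting cells.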

[4] = agonist: CpG ODN 1826 0.5 ug/mL

| Structure (SMILES) | NF-kB reporter [1, 4] | NF-kB reporter ([1]; agonist: LPS 0.1 ug/mL) | NF-kB reporter ([1]; agonist: MPLA […]) | IRF reporter ([2]; agonist: 3'3'-cGAMP 10 ug/mL) | IRF reporter ([2]; agonist: LPS 0.1 ug/mL) | IRF reporter ([2]; agonist: MPLA […]) | viability score [3] |
| --- | --- | --- | --- | --- | --- | --- | --- |
| Cc1cc(C)nc(Nc2ncc(O)n2-c2ccc(F)cc2)n1 | 1.11 ± 0.087 | 1.1 ± 0.13 | 1.01 ± 0.038 | 0.992 ± 0.074 | 1.04 ± 0.14 | 1.16 ± 0.27 | 0.991 (active) |
| CN(C)c1ccc(C=C2C(=O)C(=O)c3ccccc32)cc1Br | 0.989 ± 0.098 | 0.947 ± 0.15 | 0.999 ± 0.036 | 1.02 ± 0.21 | 1 ± 0.043 | 1 ± 0.16 | 1 (active) |
| CCC(NC(C)C)C(O)c1ccc(O)c(O)c1 (configuration not stated) [Prestw-749] | 2.04 ± 0.12 | 1.13 ± 0.092 | 1.34 ± 0.13 | 0.988 ± 0.039 | 0.96 ± 0.051 | 1.08 ± 0.25 | 0.997 (active) |
| COc1cccc(-c2csc(C(C#N)=CNc3cc(Cl)ccc3OC)n2)c1 | 0.939 ± 0.096 | 1.06 ± 0.083 | 0.963 ± 0.093 | 0.964 ± 0.024 | 1.24 ± 0.21 | 1.01 ± 0.26 | 1.01 (active) |
| Cc1cc(CCNS(=O)(=O)c2cccc(C(F)(F)F)c2)nn1C | 0.898 ± 0.068 | 0.995 ± 0.1 | 0.988 ± 0.06 | 0.96 ± 0.06 | 0.961 ± 0.097 | 1 ± 0.23 | 1 (active) |
| COc1cc2c(cc1OC)C1Cc3ccc(OC)c(OC)c3CN1CC2 (configuration not stated) | 0.932 ± 0.24 | 0.87 ± 0.044 | 0.949 ± 0.067 | 0.871 ± 0.052 | 1.09 ± 0.14 | 1.15 ± 0.17 | 1 (active) |
| CC(=O)NNC(=O)c1ccncc1 | 1.13 ± 0.089 | 1.13 ± 0.074 | 1.03 ± 0.043 | 1 ± 0.15 | 1.07 ± 0.14 | 1.07 ± 0.26 | 0.996 (active) |
| C=C1c2cccc(O)c2C(=O)C2=C(O)[C@]3(O)C(=O)C(C(N)=O)=C(O)[C@@H](N(C)C)[C@@H]3[C@@H](O)[C@H]12.Cl | 1.16 ± 0.29 | 0.985 ± 0.064 | 0.952 ± 0.07 | 0.914 ± 0.045 | 1.22 ± 0.23 | 1.14 ± 0.13 | 0.962 (active) |
| CN(CC(=O)O)c1nc2ccc(OC(F)(F)F)cc2s1 | 0.821 ± 0.15 | 1.03 ± 0.13 | 0.736 ± 0.064 | 0.892 ± 0.048 | 0.941 ± 0.17 | 0.952 ± 0.14 | 1.01 (active) |
| COc1ccc2c(c1)c(CC(=O)O)c(C)n2C(=O)c1ccc(Cl)cc1 | 1.23 ± 0.21 | 1.06 ± 0.16 | 0.951 ± 0.054 | 1.05 ± 0.034 | 1.25 ± 0.14 | 1.29 ± 0.1 | 1 (active) |
| CN(C)CCC=C1c2ccccc2C=Cc2ccccc21.Cl | 0.43 ± 0.079 | 1.25 ± 0.15 | 1.13 ± 0.069 | 0.406 ± 0.019 | 1.61 ± 0.14 | 1.18 ± 0.13 | 0.918 (active) |
| CC(C)(C)c1cc(C(=O)NN=Cc2ccc([N+](=O)[O-])cc2)[nH]n1 | 0.924 ± 0.12 | 0.953 ± 0.083 | 0.893 ± 0.09 | 0.858 ± 0.061 | 1.2 ± 0.11 | 1.02 ± 0.072 | 1.01 (active) |
| O=C(O)c1cc([N+](=O)[O-])c(Nc2cccc3ccccc23)c([N+](=O)[O-])c1 | 0.879 ± 0.05 | 1.05 ± 0.068 | 0.888 ± 0.074 | 0.965 ± 0.057 | 1.31 ± 0.12 | 1.13 ± 0.22 | 1.01 (active) |
| COC(C(=O)NNC(=O)c1ccccc1Cl)c1ccccc1 (configuration not stated) | 1.3 ± 0.1 | 1.1 ± 0.1 | 1.11 ± 0.1 | 0.618 ± 0.39 | 0.993 ± 0.069 | 0.863 ± 0.081 | 1.01 (active) |
| COC(=O)C1=C(C)NC(=Cc2c(F)cccc2Cl)C1=O | 0.944 ± 0.17 | 0.966 ± 0.077 | 0.963 ± 0.11 | 0.876 ± 0.023 | 1.23 ± 0.19 | 1.13 ± 0.16 | 0.985 (active) |
| Cc1cc2ncc3c(n2n1)CCN(S(=O)(=O)N(C)C)C3 | 0.989 ± 0.11 | 1.01 ± 0.097 | 0.938 ± 0.043 | 1.03 ± 0.071 | 1.09 ± 0.081 | 1.05 ± 0.08 | 1 (active) |
| Cc1cc2ncc3c(n2n1)CCN(C(=O)c1cnoc1C)C3 | 0.857 ± 0.037 | 0.964 ± 0.077 | 1.02 ± 0.055 | 0.972 ± 0.045 | 1.11 ± 0.25 | 1.21 ± 0.43 | 0.896 (active) |
| CCN(CC)Cc1ccc(Nc2ccnc3cc(Cl)ccc23)cc1O.Cl.Cl | 0.998 ± 0.1 | 0.874 ± 0.065 | 0.908 ± 0.085 | 0.988 ± 0.055 | 1.09 ± 0.19 | 1.04 ± 0.16 | 1.04 (active) |
| Cc1ccc(O)c([C@H](CCN(C(C)C)C(C)C)c2ccccc2)c1.O=C(O)[C@H](O)[C@@H](O)C(=O)O | 0.67 ± 0.061 | 0.881 ± 0.081 | 1.26 ± 0.089 | 0.656 ± 0.042 | 0.951 ± 0.051 | 0.729 ± 0.073 | 0.979 (active) |
| O=C1C=C(c2c(O)ccc3ccccc23)c2ccccc2C1=O | 1.19 ± 0.21 | 0.399 ± 0.055 | 1.66 ± 0.19 | 0.0196 ± 0.0013 | 1.44 ± 0.18 | 0.656 ± 0.074 | 0.556 (inactive) |
| Ic1ccc2c3ccc(I)cc3c3[nH]c(-c4ccccc4)nc3c2c1 | 1.03 ± 0.094 | 1.07 ± 0.14 | 1.11 ± 0.042 | 0.814 ± 0.054 | 1.05 ± 0.1 | 1.31 ± 0.19 | 0.995 (active) |
| O=c1c(-c2ccccc2)coc2cc(O)ccc12 | 1.2 ± 0.089 | 1.09 ± 0.11 | 1.13 ± 0.049 | 0.886 ± 0.051 | 1 ± 0.11 | 0.973 ± 0.097 | 1 (active) |
| Cc1ccccc1N(CC(=O)NCCSc1ccc(Cl)cc1)S(=O)(=O)c1ccccc1 | 0.66 ± 0.079 | 1.01 ± 0.056 | 0.851 ± 0.056 | 0.64 ± 0.034 | 1.4 ± 0.11 | 1.1 ± 0.13 | 1 (active) |
| Oc1c2c(nc3cc(-c4ccc(Br)cc4)nn13)CCS2 | 1.06 ± 0.084 | 1.04 ± 0.064 | 0.857 ± 0.082 | 0.857 ± 0.03 | 1.19 ± 0.16 | 0.921 ± 0.2 | 1.01 (active) |
| Cc1nc(Nc2ncc(C(=O)Nc3c(C)cccc3Cl)s2)cc(N2CCN(CCO)CC2)n1.O | 1.55 ± 0.37 | 0.307 ± 0.025 | 0.644 ± 0.041 | 0.0905 ± 0.0031 | 0.536 ± 0.063 | 0.656 ± 0.081 | 0.492 (inactive) |
| CCC(C)n1ncn(-c2ccc(N3CCN(c4ccc(OC[C@H]5CO[C@](Cn6cncn6)(c6ccc(Cl)cc6Cl)O5)cc4)CC3)cc2)c1=O (some centres not stated) | 1.57 ± 0.47 | 1.04 ± 0.057 | 1.1 ± 0.089 | 0.921 ± 0.044 | 1.2 ± 0.14 | 1.32 ± 0.13 | 0.994 (active) |
